Compounds with a hit are over-represented: about 0.96% of the library has one in this group of screens.
Fluorescein fluor = qHTS Assay for Spectroscopic Profiling in Fluorescein Spectral Region; Compound autofluorescence, 480/540 nm, fluorescein-equivalent; active compounds read high; 59,000 tested, 0.91% active; AID 593, 2007; max fluorescein-equivalent concentration, M; in the data active means max fluorescein-equivalent concentration above about 10 nM; inconclusive means between about 1.1 nM and that limit
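Compounds (23 nL) in 100 mM Tris pH 8.0, 15 min at room temperature, then fluorescence read at 480 nm excitation/540 nm emission. Signal converted to fluorescein-equivalent concentration from an on-plate fluorescein standard curve.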
A647 fluor = qHTS Assay for Spectroscopic Profiling in A647 Spectral Region; 59,000 tested, under 10 active; AID 592, 2007; max dye-equivalent concentration, M; Compound fluorescence, A647 channel (570/671 nm), Tris buffer
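Tris 100 mM pH 8.0; cpd + A647 stds pin-transferred; 15 min RT; CCD imager, ex 570/em 671. Output = A647-equivalent conc. per cpd conc.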
TexasRed autofl = qHTS Assay for Spectroscopic Profiling in Texas Red Spectral Region; Compound fluorescence, Texas Red channel, 547/618 nm; active compounds read high; max dye-equivalent concentration, M; 59,000 tested, 0.06% active; AID 587, 2007; in the data active means max dye-equivalent concentration above about 10 nM; inconclusive means between about 1.1 nM and that limit
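Dye-equivalent concentrations come from scaling compound signal (ex 547, em 618 nm) to six Texas Red standard concentrations run on every plate, after 15 min room-temperature incubation in pH 8.0 Tris (100 mM).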
A488 autofl = qHTS Assay for Spectroscopic Profiling in A488 Spectral Region; max dye equivalency, M; compound autofluorescence, A488 spectral region, dye equivalency; Compound Type: qHTS ECL - MLSMR; AID 591, 2007; 59,000 tested, 0.1% active
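Compounds pin-transferred into 100 mM Tris buffer, pH 8.0, incubated 15 min at room temperature, then imaged with 480 nm excitation/540 nm emission filters. Fluorescence converted to Alexa 488 dye-equivalent concentration via an on-plate six-point A488 standard curve.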
Resorufin autofl = qHTS Assay for Spectroscopic Profiling in Resorufin Spectral Region; Compound fluorescence, resorufin region 547/598 nm, buffer; active compounds read high; max dye-equivalent concentration, M; 59,000 tested, 0.04% active; AID 588, 2007
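Read-out: intrinsic compound fluorescence at ex 547/em 598 nm after 15 min at RT in pH 8.0 Tris (100 mM). Values expressed as resorufin-equivalent concentration from per-plate standard series.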
Rhodamine fluor = qHTS Assay for Spectroscopic Profiling in Rhodamine Spectral Region; 59,000 tested, 0.05% active; AID 594, 2007; Rhodamine-region fluorescence, 547/598 nm, Tris buffer; active compounds read high; max dye-equivalent concentration, M; in the data active means max dye-equivalent concentration above about 11 nM; inconclusive means between about 1.1 nM and that limit
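Intensities are converted to rhodamine-equivalent concentration using a six-point rhodamine standard on each plate. Compounds sit 15 min at room temperature in 100 mM Tris buffer, pH 8.0; read uses the 547/598 nm excitation/emission pair.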
Each line names hits and unclear results; the compound was inactive in the other large screens; ! = not confirmed by another sample. Unless noted, how the calls were made is not given here.

N#Cc1c(-c2ccccc2)no[n+]1[O-]	Fluorescein fluor inconclusive
COCCn1c(=O)c(-c2cccs2)nc2cnc(OCc3ccccc3)nc21	none
COC(=O)[C@H]1[C@@H]2C[C@H]3c4[nH]c5ccccc5c4CCN3C[C@@H]2CC[C@@H]1O	none
N#CC1=C(N)N(c2ccccc2)C2=C(C(=O)CCC2)C1c1ccsc1 (centres undefined)	none
Cc1cc(Cl)ccc1Nc1sc(C(=O)c2cc3cc(Cl)ccc3o2)c(N)c1C#N	Fluorescein fluor inconclusive
COC(=O)C1=C(C)NC(C)=C(C(=O)OC(C)C)[C@H]1c1cccc2nonc12	Fluorescein fluor 1.16e-08M
CN1C2C=C3C(C#N)=C(N)C(C#N)(C#N)[C@@H](c4ccsc4)[C@@H]3C1CC2 (some centres undefined)	TexasRed autofl inconclusive
CCN1C(=S)SC(=O)C1=C1C=C(C)N(CCOC)C(C)=C1	Fluorescein fluor 1.1e-08M
Cc1ccccc1-n1c(=O)/c(=C\c2ccco2)s/c1=C(/C#N)C(=O)Nc1ccccc1	Fluorescein fluor 1.37e-08M
COc1cccc(Nc2ncc3nc(-c4cn(C)c5ccccc45)c(=O)n(CCC#N)c3n2)c1	Fluorescein fluor 2.42e-08M
O=c1c(O)c(-c2cccs2)oc2ccccc12	Fluorescein fluor 3.2e-08M, TexasRed autofl inconclusive, A488 autofl inconclusive
CCOC(=O)c1cc2c(=O)n3ccccc3nc2n(Cc2ccccc2)c1=N	Fluorescein fluor 1.6e-07M, A488 autofl inconclusive
O=C(c1ccco1)[C@@H]1[C@@H]2C(=O)N(c3ccc(Br)cc3)C(=O)[C@@H]2C2c3ccccc3C=CN21 (some centres undefined)	Fluorescein fluor inconclusive, TexasRed autofl inconclusive
CN(Cc1ccccc1)Cn1ccnc1	none
CCCCCCc1cc2cc(-c3nnc(-c4ccccc4O)o3)c(=O)oc2cc1O	Fluorescein fluor 2.6e-08M
COc1ccc2c3c(ccc2c1)N[C@H](C(=O)O)CC3	Fluorescein fluor inconclusive
COc1cc2c(cc1O)[C@@H](c1cc(O)c(O)c(OC)c1)[C@@](O)(C(=O)O)[C@@H](CO)[C@@H]2O	none
N#CC1=C(N)C(C#N)(C#N)C(c2ccc[nH]2)C2CCCC=C12 (centres undefined)	Fluorescein fluor 1.3e-08M
N=C(N)SCc1nc(-c2ccc(Cl)cc2)no1	none
COCCn1c(=O)c(C)nc2cnc(Nc3cccc(OC)c3)nc21	none
CN1CC=C2C(C#N)=C(N)C(C#N)(C#N)C(CCc3ccccc3)C2C1 (centres undefined)	Fluorescein fluor 4.3e-08M, TexasRed autofl inconclusive, A488 autofl inconclusive
Cc1nc2nc(-c3cccs3)cn2nc1C	Fluorescein fluor 6e-08M, A488 autofl inconclusive
FC(F)(F)c1nc2ncc(Cl)cc2[nH]1	none
CN(C)c1ccc(N/C=C/C(=O)c2ccccc2)cc1	Fluorescein fluor 1.4e-08M
COc1ccc(NC(=O)N2CCC3(CC2)CCN(C(=O)c2ccncc2)CC3)cc1	none
Cc1ccc2[nH]c3c(c2c1)CN(C(=O)CN1CCN(c2ccccn2)CC1)CC3	Fluorescein fluor 1.79e-08M
CSc1ccc(NC(=O)[C@H]2CCCC[C@@H]2C(=O)O)cc1	Fluorescein fluor inconclusive
Cc1ccn2c(CCc3nnc4cc(C)ccn34)nnc2c1	TexasRed autofl inconclusive
COC(=O)C(C#N)c1nc2ccccc2nc1N1CCCC1 (centres undefined)	none
CN(C)Cc1ccccc1-c1nccc(NCc2cccs2)n1	Fluorescein fluor 1.1e-08M
Cc1noc(C)c1C(=O)N1CCC2(CCCN(c3ccncc3)C2)CC1	Fluorescein fluor inconclusive
Cc1ccc(N2C(=O)C3C(C2=O)C(C(=O)c2ccc(Cl)cc2)N2CCCC32)cc1 (centres undefined)	Fluorescein fluor 3.1e-08M, A488 autofl inconclusive
NS(=O)(=O)c1cc2c(cc1Cl)NCNS2(=O)=O	Fluorescein fluor 1.1e-08M!
CCN1C(=S)SC(=O)C1=C1C=C(C)N(Cc2ccco2)C(C)=C1	Fluorescein fluor inconclusive, TexasRed autofl inconclusive
Cc1ccc2c(c1)c(C)c(C)n2CC(O)CN1CCOCC1 (centres undefined)	Fluorescein fluor 1.4e-08M, TexasRed autofl 6.43e-08M, Resorufin autofl inconclusive, Rhodamine fluor 1.23e-08M
NC[C@@H](O)CSCc1ccc(Cl)cc1	Fluorescein fluor inconclusive
COc1ccc(-c2c3c(=O)n(C)c(=O)n(C)c3c3nnc4ccccc4n23)cc1	Fluorescein fluor 1.4e-08M
CN(C)c1ccc(NC(=O)CCCc2ccccc2)cc1	Fluorescein fluor inconclusive, TexasRed autofl inconclusive
CCN1CC=C2C(C#N)=C(N)C(C#N)(C#N)[C@H](c3cccc(OC)c3OC)[C@H]2C1	Fluorescein fluor 9.6e-08M, A488 autofl inconclusive
Cc1ccc(/C=c2\sc3nc(-c4cccs4)nn3c2=O)o1	Fluorescein fluor 1.3e-08M, TexasRed autofl inconclusive
COC(=O)N1CCC2(CCN(C(=O)Nc3ccc(OC)cc3)CC2)CC1	Fluorescein fluor 1.5e-08M
CC(=O)Nc1nc2n(n1)C(c1ccc(F)cc1)C=C(c1ccccc1)N2 (centres undefined)	Fluorescein fluor 1.4e-08M
COc1cccc2cc(-c3nc(-c4cccs4)cs3)c(=O)oc12	Fluorescein fluor 2.4e-08M
CN1CC[C@@]2(CCCN(C(=O)c3cccn3C)C2)C1	none
CCN1C(=S)SC(=O)C1=C1C=C(C)N(CCO)C(C)=C1	Fluorescein fluor inconclusive
CCOC(=O)N1CC=C2C(C#N)=C(N)C(C#N)(C#N)[C@H](c3ccsc3)[C@H]2C1	Fluorescein fluor inconclusive, TexasRed autofl inconclusive
c1ccc(-c2nnc(Cn3c4ccccc4c4nc5ccccc5nc43)o2)cc1	Fluorescein fluor inconclusive
COc1ccc(CNC(=O)C(C#N)c2nc3ccccc3nc2N2CCN(C)CC2)cc1 (centres undefined)	none
CCCCNC(=O)C(C#N)c1nc2ccccc2nc1N1CCCC1 (centres undefined)	Fluorescein fluor 2.3e-07M, A488 autofl 1.2e-08M
O=C1C2CC=C(Cl)CC2C(=O)N1CNc1ccccn1 (centres undefined)	none
O=C(c1ccco1)[C@@H]1[C@@H]2C(=O)N(c3ccc(F)cc3)C(=O)[C@@H]2C2c3ccccc3C=CN21 (some centres undefined)	Fluorescein fluor 1.28e-08M, TexasRed autofl inconclusive
Cc1cc(=O)[nH]c(SCCOc2ccc(OC(C)C)cc2)n1	Fluorescein fluor 2.2e-08M, TexasRed autofl inconclusive, Resorufin autofl inconclusive, Rhodamine fluor inconclusive
Cc1ccccc1CNc1ncnc2c1ncn2[C@@H]1O[C@@H](CO)[C@H](O)[C@@H]1O	Fluorescein fluor 2e-08M, TexasRed autofl inconclusive
c1ccc2c(N3CCOCC3)nc(-c3ccoc3)nc2c1	none
CC(C)(C)NC[C@H](O)COc1cccc2c1C[C@@H](O)[C@@H](O)C2	Fluorescein fluor inconclusive
Cc1cc2nc3c(=O)[nH]c(=O)nc-3n(CC(O)C(O)C(O)CO)c2cc1C (centres undefined)	Fluorescein fluor 7.8e-07M, A488 autofl 3.1e-08M, Resorufin autofl inconclusive, Rhodamine fluor inconclusive

Source: PubChem BioAssay
